# Compounds without any hit were thinned out: in the full panel of roughly 79,000, 15% have a hit. Unmarked numbers belong to inactive results. Active and inactive are the calls of the source. Cut-off read from the data, not from the text of the source: active = growth inhibition above about 70%; inactive = the rest.
# Legend:
# [1] = NCI Yeast Anticancer Drug Screen. Data for the rad50 strain (AID 155);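 note: 0% = growth of vehicle-only cultures of the same strain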; settings: S. cerevisiae rad50 strain growth inhibition, active compounds read high
# Summary of the method: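 Readout: growth inhibition relative to vehicle-treated cultures. Compound exposure was carried out in a genetically defined yeast strain deficient in DNA damage repair.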
# [2] = NCI Yeast Anticancer Drug Screen. Data for the mec2-1 strain (AID 157); settings: S. cerevisiae mec2-1 strain, active compounds read high
# Summary of the method: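 Compounds were applied to mec2-1 yeast cells. Their growth was then compared with that of vehicle-treated cultures to give growth inhibition.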
# [3] = NCI Yeast Anticancer Drug Screen. Data for the sgs1 mgt1 strain (AID 161);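 note: 0% = growth of cultures given vehicle only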; settings: S. cerevisiae sgs1 mgt1 strain, active compounds read high
# Summary of the method: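 This yeast growth screen uses a strain with defined DNA-repair lesions; compound-treated growth is compared with vehicle-treated growth.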
# [4] = NCI Yeast Anticancer Drug Screen. Data for the cln2 rad14 strain (AID 165);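 note: 0% = growth equal to vehicle treated cultures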; settings: S. cerevisiae cln2 rad14 strain, active compounds read high
# Summary of the method: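 Strain: cln2 rad14 yeast, altered in cell cycle control and DNA damage repair. Read-out: growth inhibition vs vehicle.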
# [5] = NCI Yeast Anticancer Drug Screen. Data for the bub3 strain (AID 167); settings: S. cerevisiae bub3 mutant strain, active compounds read high
# Summary of the method: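 Readout: yeast growth inhibition, expressed relative to vehicle-only wells. The test organism is a mutant strain from a panel with lesions in DNA repair or checkpoint genes.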
# [6] = NCI Yeast Anticancer Drug Screen. Data for the mlh1 rad18 strain (AID 175); settings: S. cerevisiae mlh1 rad18 strain growth inhibition, active compounds read high
# Summary of the method: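 A repair-deficient yeast strain is exposed to test compound, and growth is scored relative to vehicle-treated controls.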
# [7] = at 5.0 µM (retest, dose inferred, filed as 0.5)
# [8] = at 50.0 µM (retest, dose inferred, filed as 5.0)
SMILES,"growth inhibition [1, 7] [%]","growth inhibition [1, 8]",growth inhibition ([1]; at 50.0 µM),"growth inhibition [2, 7] [%]","growth inhibition [2, 8]",growth inhibition ([2]; at 50.0 µM),"growth inhibition [3, 7] [%]","growth inhibition [3, 8]",growth inhibition ([3]; at 50.0 µM),"growth inhibition [4, 7] [%]","growth inhibition [4, 8]",growth inhibition ([4]; at 50.0 µM),"growth inhibition [5, 7] [%]","growth inhibition [5, 8]",growth inhibition ([5]; at 50.0 µM),"growth inhibition [6, 7] [%]","growth inhibition [6, 8]",growth inhibition ([6]; at 50.0 µM)
CCCCNc1ncc(OCC)c(NCCCC)n1,1,-1%,73.5% (active),4,-44%,88.9% (active),0,4%,92.5% (active),-2,4%,42.6%,39,23%,94.9% (active),0,1%,77.7% (active)
Clc1cc(Cl)c2c(c1)nc(Cl)c1cc(Cl)ccc12,-13,1%,97% (active),-13,7%,99% (active),-5,1%,97.6% (active),-1,2%,98.5% (active),-5,1%,98.7% (active),-14,-20%,98.6% (active)
Cc1ccc(NC(=S)SCc2ccc3c(c2)OCO3)cc1Cl,19,96% (active),98.9% (active),15,99% (active),99.5% (active),16,98% (active),99% (active),-7,97% (active),98.8% (active),15,99% (active),99.2% (active),39,97% (active),99.2% (active)
COC(=O)C1C(c2ccccc2)=N[C@@H](c2ccccc2)[C@H]1C(=O)OC (some centres not stated),2,-3%,17.4%,3,-2%,-2.15%,9,3%,17.1%,6,7%,23.2%,6,32%,3.55%,1,0%,76.7% (active)

# Reference: PubChem BioAssay (NCI)
